Screens (PubChem BioAssay)
RORgamma inh: inhibitors of mouse ROR gamma transcriptional activity; actives 5.4% (n = 310,000); Drosophila S2 Gal4-RORgamma UAS-luciferase reporter, 20 h; Potency, µM (doses to about 53.6 µM), inactives show at the highest dose activity change, negative = inhibition, hits mostly inhibitors; note: % is set by controls: 0 for no effect and ±100 for the full control effect; nearly all actives have a fitted effect of over 60% in size
Target sequence (P51450 whole entry, looked up, the tested form may be a part): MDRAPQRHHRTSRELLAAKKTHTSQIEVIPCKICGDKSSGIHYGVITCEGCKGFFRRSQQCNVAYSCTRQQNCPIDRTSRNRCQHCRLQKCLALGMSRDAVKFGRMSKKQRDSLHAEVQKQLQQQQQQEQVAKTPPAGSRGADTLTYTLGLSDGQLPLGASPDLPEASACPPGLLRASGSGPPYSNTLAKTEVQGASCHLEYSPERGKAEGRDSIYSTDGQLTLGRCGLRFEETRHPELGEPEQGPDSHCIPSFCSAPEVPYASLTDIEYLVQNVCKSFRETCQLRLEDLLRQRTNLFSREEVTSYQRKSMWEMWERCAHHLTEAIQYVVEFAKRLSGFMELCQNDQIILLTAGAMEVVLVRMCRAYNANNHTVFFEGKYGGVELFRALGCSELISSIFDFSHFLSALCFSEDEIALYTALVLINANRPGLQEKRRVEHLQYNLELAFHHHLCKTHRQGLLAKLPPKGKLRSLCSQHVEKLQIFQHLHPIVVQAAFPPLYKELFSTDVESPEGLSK
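A Gal4/UAS one-hybrid system in insect cells: metallothionein-promoter Gal4–ROR gamma fusion plus Photinus luciferase reporter. Copper sulfate 700 uM final, 20 hr ambient incubation, luminescent detection after 10 min with reagent.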
KB-V1 cytotox: kills drug-selected multidrug resistant KB-V1 cells; Potency, µM (titrated, usually from 46.1 µM), hits mostly cytotoxic; KB-V1 MDR cells viability, CellTiter-Glo, 72 h; actives 3.4% (n = 400,000); note: % is set by controls: 0 for no effect and ±100 for the full control effect; nearly all actives have a fitted effect of over 60% in size
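Luminescent ATP read-out (CellTiter-Glo, 10 min) measures survival of drug-selected KB-V1 MDR cells after 72 h, 37 degrees C compound exposure. Medium: phenol-red-free DMEM, 10% FBS. Values from fitted concentration-response curves.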
KB-3-1 cytotox: KB-3-1 parental cell cytotoxicity. Potency, µM (series often up to 46.1 µM), usual class: cytotoxic. KB-3-1 viability, CellTiter-Glo ATP luminescence, 72 h. actives 1.4% (n = 400,000); note: % is set by controls: 0 for no effect and ±100 for the full control effect; nearly all actives have a fitted effect of over 60% in size
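Viability of parental KB-3-1 cells, measured by CellTiter-Glo luminescence, followed a 72 h incubation at 37 °C with pinned compounds in phenol-red-free DMEM containing 10% FBS.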
SW480 rerep: induces DNA re-replication in SW480 colon adenocarcinoma cells; actives 1.8% (n = 340,000); AID 624297; SW480 DNA re-replication, Hoechst DNA content imaging, 48 h; Potency, µM (top dose mostly 46.1 µM), without a hit: at the top dose re-replication activation, actives largely listed as activators; note: % of control where 0% means no effect; nearly all actives have a fitted effect of over 55% in size
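Cells (250 per well) received 23 nL compound or DMSO by pin tool and were kept 48 hr at 37 C, 5% CO2. Nuclei were then stained with Hoechst for 40 min and scanned for DNA content.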
VP16 counter: counter-screen for ROR gamma inhibitors: Gal4-VP16 reporter; Drosophila S2 Gal4-VP16 UAS-luciferase, luminescence, 20 h; Potency, µM (top dose mostly 53.6 µM), without a hit: at the highest dose activity, negative = inhibition, actives largely listed as inhibitors; actives 3.5% (n = 310,000); AID 2546;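 note: Gal4-VP16 expression switched on by copper sulfate through the metallothionein promoter; % is set by controls: 0 for no effect and ±100 for the full control effect; nearly all actives have a fitted effect of over 50% in size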
MCF10A rereplic: DNA re-replication induction in MCF 10a cells; Potency, µM (doses to about 46.1 µM), for the others: at the highest dose activity, positive = re-replication, actives largely listed as activators; actives 2.9% (n = 350,000); MCF 10A DNA re-replication, Hoechst nuclear intensity, 48 h; note: % of control where 0% means no effect; nearly all actives have a fitted effect of over 50% in size
The depositor's hits bear a star; [ ] = another dose, or the depositor's remark. Hits are enriched below; roughly 10% of the tested compounds scored in any of these assays. Calls come from the whole dose curve; as a rule, active = well fitted curve in the direction sought with a large enough effect; inconclusive = small, poorly fitted or top-dose-only effect, or another doubt; inactive = no such curve, though single readings can be large; an effect the other way counts as inactive or inconclusive. Potency is the fitted concentration of half-maximal effect.

For C[C@@]12CC[C@@H]3c4ccc(O)cc4CC[C@H]3[C@H]1C[C@@H](O)[C@H]2O the results were RORgamma inh -27%[16.9 µM] and VP16 counter -3%[17 µM].
Screening COc1cccc(CN(C)Cc2nc3cc(C(F)(F)F)ccc3c(=O)[nH]2)c1 returned RORgamma inh 2µM*, KB-V1 cytotox inactive, KB-3-1 cytotox inactive, SW480 rerep -9%, VP16 counter -19% and MCF10A rereplic -6%.
COC(=O)C(NC(=O)COc1ccccc1)(Nc1nc2c(s1)CCCC2)C(F)(F)F (stereo unspecified) was read as RORgamma inh inconclusive, KB-V1 cytotox inconclusive, KB-3-1 cytotox inactive, SW480 rerep -1%, VP16 counter 20µM* and MCF10A rereplic 4%.
CCc1ccc(C(C(=O)NC2CCCC2)N(C(=O)/C=C/C(=O)Nc2cc(C)on2)c2ccccc2C)cc1 (stereo unspecified) was read as RORgamma inh 8%[10 µM], KB-V1 cytotox inactive, KB-3-1 cytotox inconclusive, SW480 rerep inconclusive, VP16 counter -27% and MCF10A rereplic 15%.
`O=C(NC(Nc1nc2ccc([N+](=O)[O-])cc2s1)(C(F)(F)F)C(F)(F)F)c1cccnc1` gave RORgamma inh inconclusive, KB-V1 cytotox inconclusive, KB-3-1 cytotox 12µM*, SW480 rerep 12%, VP16 counter 6.3µM* and MCF10A rereplic 28%.
`O=C(Nc1nc([C@@H]2O[C@H](CO)[C@@H](O)[C@H](O)[C@H]2O)cs1)NC(c1ccccc1)c1ccccc1` gave KB-V1 cytotox inactive and KB-3-1 cytotox 18µM*.
O=C(NNC1=C(C(=O)C(F)(F)F)CCC1)c1cccnc1 was read as RORgamma inh 7.1µM*, KB-V1 cytotox inactive, KB-3-1 cytotox inactive, SW480 rerep -5%, VP16 counter 11µM* and MCF10A rereplic 21%.
`Oc1c(Cl)cc(Cl)cc1C=Nc1ccc(Br)cc1` gave RORgamma inh inconclusive, KB-V1 cytotox inconclusive, KB-3-1 cytotox inactive, SW480 rerep -2%[9.22 µM], VP16 counter -6% and MCF10A rereplic 16%.
Screening CCN(C(=O)CSc1nc2nc(C)cc(C)n2n1)c1cccc(C)c1 returned RORgamma inh -4%, KB-V1 cytotox 23µM*, KB-3-1 cytotox inactive, SW480 rerep 4%, VP16 counter -16% and MCF10A rereplic -9%.
`CCCCCCCCCCCCCCCC(=O)OC[C@@H](COP(=O)([O-])OCC[N+](C)(C)C)OC(=O)CCCCCCCCCCCCCCC` gave RORgamma inh 7% and VP16 counter -5%.
For Cc1ccc(C2(C)NC(=O)N(CC(=O)Nc3ccc(-c4nc5ccc(C)cc5s4)cc3)C2=O)cc1 (stereo unspecified) the results were RORgamma inh inconclusive, KB-V1 cytotox inactive, KB-3-1 cytotox inactive, SW480 rerep 636%, VP16 counter -24% and MCF10A rereplic 18µM*.
Cc1occc1C(=O)NNC(=O)c1ccccc1C(=O)O was read as RORgamma inh inconclusive, KB-V1 cytotox inactive, KB-3-1 cytotox inactive, SW480 rerep -59%, VP16 counter -6% and MCF10A rereplic 5%.
Cc1ccccc1Cn1cc(S(=O)(=O)c2ccc(F)cc2)c(=O)c2cc3c(cc21)OCO3 was read as KB-V1 cytotox inactive and KB-3-1 cytotox inactive.
Screening O=C(c1ccc2c3n(nc2c1)-c1ccccc1CO3)N1CCCCC1 returned RORgamma inh inconclusive, KB-V1 cytotox 10µM*, KB-3-1 cytotox 9.2µM*, SW480 rerep -5%, VP16 counter inconclusive and MCF10A rereplic 2%.
Screening CCCCN(C)CCCNC(=O)C1CCN(S(=O)(=O)CCC)CC1 returned KB-V1 cytotox inactive and KB-3-1 cytotox inactive.
`O=C1S/C(=C\c2ccc(O)c([N+](=O)[O-])c2)C(=O)N1Cc1cccc([N+](=O)[O-])c1` gave RORgamma inh 24%, KB-V1 cytotox inconclusive, KB-3-1 cytotox inactive, SW480 rerep -4%, VP16 counter 9% and MCF10A rereplic inconclusive.
COCCNC(=S)N1CCN(c2cccc(C(F)(F)F)c2)CC1 was read as RORgamma inh -15%, KB-V1 cytotox inactive, KB-3-1 cytotox inactive, SW480 rerep -6%, VP16 counter inconclusive and MCF10A rereplic -2%.
Cc1cc(C)c[n+](C2=C([O-])c3ccccc3C(=O)/C2=N\S(=O)(=O)c2cccs2)c1 was read as RORgamma inh 32%, KB-V1 cytotox inactive, KB-3-1 cytotox inconclusive, SW480 rerep 2.9µM*, VP16 counter -2% and MCF10A rereplic inconclusive.
For N#CC1=C(N)Oc2cc(N)ccc2C1c1ccc(Cl)cc1 (stereo unspecified) the results were RORgamma inh -9%, KB-V1 cytotox inactive, KB-3-1 cytotox inactive, SW480 rerep inconclusive, VP16 counter 1% and MCF10A rereplic inconclusive.
COC(=O)c1ccc(CN(c2ccccn2)S(=O)(=O)c2ccccc2)cc1 was read as RORgamma inh 35%, KB-V1 cytotox inactive, KB-3-1 cytotox inactive, SW480 rerep -3%, VP16 counter -1% and MCF10A rereplic 17%.
For COC(=O)/C=C\c1cc(O)ccc1O the results were RORgamma inh 14µM* and VP16 counter 11µM*.
`COc1ccc(Cl)cc1NS(=O)(=O)c1cc(-c2cc(C)no2)ccc1C` gave KB-V1 cytotox 3.7µM* and KB-3-1 cytotox 13µM*.
Screening Cc1ccc(-n2c(=O)c3sccc3n(CC(=O)NCc3ccco3)c2=O)cc1 returned RORgamma inh 4%, KB-V1 cytotox inactive, KB-3-1 cytotox inactive, SW480 rerep -3%, VP16 counter -6% and MCF10A rereplic 3%.
`COc1ccc(N2CCN(C(=O)c3ccc(OCc4c(C)noc4C)c(OC)c3)CC2)cc1` gave RORgamma inh 28%, KB-V1 cytotox 12µM*, KB-3-1 cytotox inactive, SW480 rerep 0%, VP16 counter 2% and MCF10A rereplic 0%.
For Brc1cccc(-c2nn(-c3ccccc3)c3c2cnc2cc4c(cc23)OCO4)c1 the results were KB-V1 cytotox inactive and KB-3-1 cytotox inactive.
For COc1ccc(CNC(=O)CSc2nc(-c3ccccc3)cc(-c3cccs3)c2C#N)cc1 the results were RORgamma inh -21%, KB-V1 cytotox inactive, KB-3-1 cytotox inactive, SW480 rerep 16%, VP16 counter -3% and MCF10A rereplic 13%.
Screening Cc1cc(Nc2nc3ccccc3nc2Cl)n(-c2ccccc2C)n1 returned RORgamma inh inconclusive, KB-V1 cytotox inactive, KB-3-1 cytotox inactive, SW480 rerep 4%, VP16 counter -1% and MCF10A rereplic inconclusive.
Screening CN(C)C(CNc1ccc(C(N)=O)cc1[N+](=O)[O-])c1ccccc1 (stereo unspecified) returned RORgamma inh 5%, KB-V1 cytotox inactive, KB-3-1 cytotox inconclusive, SW480 rerep -4%, VP16 counter 4% and MCF10A rereplic 4%.
CC1CCC(NC(=O)C2c3ccccc3C(=O)N2Cc2cccs2)CC1 (stereo unspecified) was read as RORgamma inh 18%, KB-V1 cytotox 3.7µM*, KB-3-1 cytotox inactive, SW480 rerep 1%, VP16 counter inconclusive and MCF10A rereplic -1%.
